This is an account of results in PubChem BioAssay (EPA / NIEHS).

The source made the active and inactive calls. How the source made its calls: active means hit-call score of the fitted dose curve at least 0.9, where 1 is the maximum; inactive means score below 0.9.

Read-out in assay [1]: Transforming growth factor beta 1 (TGFb1), TGFB1 (gene 7040)
Kind of assay: BSK_KF3CT_TGFb1: BioMAP Diversity Plus: KF3CT Assay for Transforming growth factor beta 1 (TGFb1) Biomarker Activity (AID 2283072). As to conditions: primary human keratinocytes with fibroblasts; actives raise or lower the signal. Summed up: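 ELISA quantifies TGF-b1 at 24 h post-dose in a primary human skin co-culture of keratinocytes and fibroblasts, with gain or loss judged against DMSO. Parallel SRB total-protein staining flags overt cytotoxicity.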

Read-out in assay [2]: C-C motif chemokine 2 (Homo sapiens) (UniProt P13500)
In words: BSK_KF3CT_MCP1: BioMAP Diversity Plus: KF3CT Assay for Monocyte Chemoattractant Protein 1 (MCP1/CCL2) Biomarker Activity (AID 2283073). As to conditions: primary human keratinocytes with fibroblasts; actives raise or lower the signal. Summed up:
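Human keratinocyte plus foreskin fibroblast primary co-culture exposed to chemical for 24 h. MCP-1 levels measured by ELISA. Bidirectional curve fitting relative to DMSO negative control as baseline.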

Read-out in assay [3]: Matrix Metallopeptidase 9 (MMP9), MMP9 (gene 4318)
Kind of assay: BSK_KF3CT_MMP9: BioMAP Diversity Plus: KF3CT Assay for Matrix Metallopeptidase 9 (MMP9) Biomarker Activity (AID 2283074).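 On AC50: MMP9 protein level quantified by ELISA in the co-culture.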 As to conditions: primary human keratinocytes with fibroblasts; actives raise or lower the signal. Summed up: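 ELISA read-out of MMP-9 at 24 h post-dosing in a co-culture of human skin keratinocytes and foreskin fibroblasts. Gain or loss of signal was fitted in both directions against DMSO.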

Read-out in assay [4]: urokinase plasminogen activator (uPA), PLAU (gene 5328)
In words: BSK_KF3CT_uPA: BioMAP Diversity Plus: KF3CT Assay for urokinase plasminogen activator (uPA) Biomarker Activity (AID 2283075). The note with it: primary human keratinocytes with fibroblasts; actives raise or lower the signal. Summed up:
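Skin co-culture (keratinocytes + foreskin fibroblasts), human primary; 24 h post-dose; uPA by ELISA; gain/loss fit vs DMSO baseline.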

Read-out in assay [5]: CD40, CD40 (gene 958)
Kind of assay: BSK_LPS_CD40: BioMAP Diversity Plus: LPS Assay for CD40 Biomarker Activity (AID 2283076). The note with it: primary human HUVEC with PBMC; actives raise or lower the signal. Summed up: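 Primary human umbilical vein endothelial cells co-cultured with peripheral blood mononuclear cells, LPS-stimulated, were dosed with chemical and read 24 h later. CD40 levels were measured by ELISA and fitted bidirectionally against DMSO as negative control and baseline.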

Read-out in assay [6]: E-selectin (Homo sapiens) (UniProt P16581)
Kind of assay: BSK_LPS_Eselectin: BioMAP Diversity Plus: LPS Assay for Eselectin Biomarker Activity (AID 2283077). As to conditions: primary human HUVEC with PBMC; actives raise or lower the signal. Summed up: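 Human umbilical vein endothelial cells co-cultured with peripheral blood mononuclear cells under LPS stimulation; E-selectin measured by ELISA 24 h after chemical dosing. Activity fitted bidirectionally against DMSO as negative control and baseline.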

Read-out in assay [7]: Interleukin-8 (IL8), CXCL8 (gene 3576)
Kind of assay: BSK_LPS_IL8: BioMAP Diversity Plus: LPS Assay for Interleukin-8 (IL8) Biomarker Activity (AID 2283078). As to conditions: primary human HUVEC with PBMC; actives raise or lower the signal. Summed up: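 Human umbilical vein endothelial cells co-cultured with PBMC were stimulated with LPS; IL-8 levels were measured by ELISA 24 h after chemical dosing. Activity was fitted bidirectionally against DMSO as negative control and baseline.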

Assay [8] is described as follows: BSK_LPS_SRB: Viability Assessment in the BioMAP Diversity Plus: LPS Assay (AID 2283079).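 Further: total protein by sulforhodamine B absorbance as a cytotoxicity measure; measured one day after compound addition.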 The note with it: primary human HUVEC with PBMC. Summed up: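 Human umbilical vein endothelial cells co-cultured with PBMC (LPS system) were dosed for 24 h. Total protein was stained with 0.1% sulforhodamine B after 10% TCA fixation, read at 560 nm, and fitted bidirectionally against DMSO baseline.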

Read-out in assay [9]: Interleukin-1 alpha (IL1a), IL1A (gene 3552)
Kind of assay: BSK_LPS_IL1a: BioMAP Diversity Plus: LPS Assay for Interleukin-1 alpha (IL1a) Biomarker Activity (AID 2283080). The note with it: primary human HUVEC with PBMC; actives raise or lower the signal. Summed up: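 Human umbilical vein endothelial cells co-cultured with peripheral blood mononuclear cells were LPS-stimulated and exposed to test chemicals for 24 h. IL-1 alpha was quantified by ELISA, with bidirectional curve fitting against DMSO as the negative control and baseline.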

Read-out in assay [10]: Monocyte Chemoattractant Protein-1 (MCP1), CCL2 (gene 6347)
Kind of assay: BSK_LPS_MCP1: BioMAP Diversity Plus: LPS Assay for Monocyte Chemoattractant Protein-1 (MCP1) Biomarker Activity (AID 2283081).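 On AC50: co-culture stimulated with LPS; secreted MCP-1 protein quantified by ELISA in culture supernatant.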 The note with it: primary human HUVEC with PBMC; actives raise or lower the signal. Summed up:
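HUVEC plus PBMC co-culture (human primary cells, LPS system) exposed to test chemical for 24 h; MCP-1 measured by ELISA. Bidirectional curve fitting against DMSO baseline; parallel SRB total-protein staining flags overt cytotoxicity.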

The nature of assay [11]: BSK_LPS_PGE2: BioMAP Diversity Plus: LPS Assay for Prostaglandin E2 (PGE2) Biomarker Activity (AID 2283082).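 On AC50: secreted prostaglandin E2 measured by ELISA in LPS-stimulated co-culture.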 The note with it: primary human HUVEC with PBMC; actives raise or lower the signal. Summed up:
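PGE2 release measured by ELISA in an LPS-activated co-culture of human umbilical vein endothelial cells and peripheral blood mononuclear cells, read at 24 h post-dosing. DMSO served as baseline for bidirectional curve fitting.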

Read-out in assay [12]: Macrophage colony-stimulating factor (MCSF), CSF1 (gene 1435)
In words: BSK_LPS_MCSF: BioMAP Diversity Plus: LPS Assay for Macrophage colony-stimulating factor (MCSF) Biomarker Activity (AID 2283083). The note with it: primary human HUVEC with PBMC; actives raise or lower the signal. Summed up:
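Human umbilical vein endothelial cells co-cultured with peripheral blood mononuclear cells were exposed to compound for 24 h. M-CSF levels were measured by ELISA, and bidirectional curve fitting used DMSO as the negative control and baseline.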

Read-out in assay [13]: Tissue Factor, F3 (gene 2152)
Kind of assay: BSK_LPS_TissueFactor: BioMAP Diversity Plus: LPS Assay for Tissue Factor Biomarker Activity (AID 2283084). As to conditions: primary human HUVEC with PBMC; actives raise or lower the signal. Summed up: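 Human umbilical vein endothelial cells co-cultured with peripheral blood mononuclear cells were dosed and stimulated with LPS. Cell-surface CD142 was quantified by ELISA at 24 h. Activity was fitted bidirectionally against DMSO baseline.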

Read-out in assay [14]: Tumor necrosis factor (Homo sapiens) (UniProt P01375)
In words: BSK_LPS_TNFa: BioMAP Diversity Plus: LPS Assay for Tumour Necrosis Factor alpha (TNFa) Biomarker Activity (AID 2283085).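 Further: TNFa protein level quantified by ELISA in the co-culture.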 The note with it: primary human HUVEC with PBMC; actives raise or lower the signal. Summed up: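 TNFa was quantified by ELISA in LPS-activated co-cultures of human endothelial cells and PBMC, 24 h post-dosing. Both increases and decreases versus DMSO were fitted.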

Read-out in assay [15]: Vascular cell adhesion molecule 1 (VCAM1), VCAM1 (gene 7412)
Kind of assay: BSK_LPS_VCAM1: BioMAP Diversity Plus: LPS Assay for Vascular cell adhesion molecule 1 (VCAM1) Biomarker Activity (AID 2283086). The note with it: primary human HUVEC with PBMC; actives raise or lower the signal. Summed up: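 VCAM-1 quantified by ELISA in an LPS-activated co-culture of human endothelial cells and peripheral blood mononuclear cells, read 24 h post-treatment. Fitted in both directions versus DMSO; parallel SRB staining flags overt cytotoxicity.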

Read-out in the next assay: CD38, CD38 (gene 952)
In words: BSK_SAg_CD38: BioMAP Diversity Plus: SAg Assay for CD38 Biomarker Activity (AID 2283087). As to conditions: primary human HUVEC with PBMC; actives raise or lower the signal. Summed up: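 CD38 quantified by ELISA (fluorescence) in a superantigen-activated endothelial cell–PBMC co-culture at 24 h post-dose. Activity fitted in both directions relative to DMSO; parallel SRB and Alamar Blue cytotoxicity read-outs.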

Read-out in assay [16]: CD40, CD40 (gene 958)
Kind of assay: BSK_SAg_CD40: BioMAP Diversity Plus: SAg Assay for CD40 Biomarker Activity (AID 2283088). The note with it: primary human HUVEC with PBMC; actives raise or lower the signal. Summed up: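 Human umbilical vein endothelial cells co-cultured with PBMC; CD40 levels measured by ELISA with fluorescence read-out 24 h after chemical dosing. Gain or loss of signal fitted bidirectionally against DMSO baseline.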

Read-out in assay [17]: Monocyte Chemoattractant Protein-1 (MCP1), CCL2 (gene 6347)
In words: BSK_SAg_MCP1: BioMAP Diversity Plus: SAg Assay for Monocyte Chemoattractant Protein-1 (MCP1) Biomarker Activity (AID 2283090). The note with it: primary human HUVEC with PBMC; actives raise or lower the signal. Summed up: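 Values derive from bidirectional fitting of ELISA-measured MCP1 against DMSO controls. Readings were taken 24 h after dosing human vascular endothelial cells co-cultured with peripheral blood mononuclear cells under superantigen stimulation.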

Read-out in assay [18]: TIMP metallopeptidase inhibitor 2 (TIMP2), TIMP2 (gene 7077)
In words: BSK_KF3CT_TIMP2: BioMAP Diversity Plus: KF3CT Assay for TIMP metallopeptidase inhibitor 2 (TIMP2) Biomarker Activity (AID 2283071). As to conditions: primary human keratinocytes with fibroblasts; actives raise or lower the signal. Summed up:
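TIMP-2 measured by ELISA at 24 h in human keratinocyte/fibroblast primary co-cultures exposed to chemicals. Both increases and decreases were fitted against DMSO. Parallel cultures were stained with SRB for total protein as an overt-cytotoxicity check.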

Read-out in the next assay: CD69, CD69 (gene 969)
In words: BSK_SAg_CD69: BioMAP Diversity Plus: SAg Assay for CD69 Biomarker Activity (AID 2283089).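 Further: cell surface CD69 protein quantified by ELISA with fluorescence detection.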 The note with it: primary human HUVEC with PBMC; actives raise or lower the signal. Summed up:
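Primary human vascular co-culture (umbilical vein endothelium with peripheral blood mononuclear cells) exposed to test chemical for 24 h. CD69 levels quantified by fluorescence ELISA; DMSO served as negative control for bidirectional fitting.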

Tumor necrosis factor (Homo sapiens), sequence (P01375 whole entry, looked up): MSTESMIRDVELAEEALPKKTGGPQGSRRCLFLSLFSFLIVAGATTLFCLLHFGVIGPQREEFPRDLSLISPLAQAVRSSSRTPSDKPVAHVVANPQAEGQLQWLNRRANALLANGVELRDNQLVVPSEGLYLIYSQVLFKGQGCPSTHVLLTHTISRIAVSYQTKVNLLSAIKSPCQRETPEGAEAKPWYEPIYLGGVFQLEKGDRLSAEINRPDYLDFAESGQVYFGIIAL
E-selectin (Homo sapiens), sequence (P16581 whole entry, looked up): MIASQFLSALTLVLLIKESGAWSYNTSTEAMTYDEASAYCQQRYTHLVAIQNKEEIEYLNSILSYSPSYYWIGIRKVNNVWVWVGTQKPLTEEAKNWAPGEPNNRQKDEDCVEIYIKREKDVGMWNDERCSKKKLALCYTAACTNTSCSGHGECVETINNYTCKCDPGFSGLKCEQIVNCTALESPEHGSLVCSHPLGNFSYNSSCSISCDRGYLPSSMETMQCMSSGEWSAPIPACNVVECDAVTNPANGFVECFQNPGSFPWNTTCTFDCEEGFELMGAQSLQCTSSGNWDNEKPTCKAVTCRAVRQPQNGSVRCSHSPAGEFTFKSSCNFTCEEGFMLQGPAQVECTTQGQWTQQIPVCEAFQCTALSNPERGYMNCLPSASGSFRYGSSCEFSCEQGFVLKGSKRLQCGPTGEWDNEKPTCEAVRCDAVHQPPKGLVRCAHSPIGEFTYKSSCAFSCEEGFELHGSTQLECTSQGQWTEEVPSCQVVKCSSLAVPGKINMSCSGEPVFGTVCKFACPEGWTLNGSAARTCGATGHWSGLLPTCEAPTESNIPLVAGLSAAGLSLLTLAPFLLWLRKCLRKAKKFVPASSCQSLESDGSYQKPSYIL

One may read the AC50 as the concentration giving half of the maximal activity seen. For `CCc1cccc(C)c1N(C(=O)CCl)C(C)COC` (stereo not given), the outcome in assay [1], in [2], in assay [3], in assay [4], in assay [6] and in assay [7] was inactive. Besides, the result in [8], in [9], in assay [10], in assay [11], in assay [12] and in assay [13] was inactive. For the same molecule, the outcome was “inactive” with CD38, CD38 (gene 952); “inactive” in the assay with CD40, CD40 (gene 958) [16]; “inactive” in assay [17]. For the same molecule, the AC50 with CD40, CD40 (gene 958) [5] is 17.5 µM (active); in [14], 13.1 µM (active); in assay [15], 14.2 µM (active).

`COP(=O)(OC)SCn1c(=O)oc2cc(Cl)cnc21`: the outcome in [18], in [1], in assay [9], in assay [10], in assay [13] and in [17] was inactive. Also, the AC50 in [2] was 31.3 µM (active); in assay [3], 25.8 µM (active); in assay [4], 20 µM (active); in the assay with CD40, CD40 (gene 958) [5], 19.8 µM (active); in assay [6], 19.1 µM (active); in assay [7], 20 µM (active). Moreover, the AC50 in assay [8] was 20 µM (active); in assay [11], 2.01 µM (active); in assay [12] it was 18.3 µM (active); in [14], 0.148 µM (active); in assay [15] it was 4.34 µM (active); with CD38, CD38 (gene 952), 21.4 µM (active).

Consider `COc1ccc(C(=CC(=O)N2CCOCC2)c2ccc(Cl)cc2)cc1OC`, for which the outcome in assay [18], in assay [1], in assay [2], in [3], in [4] and in [7] was inactive. In addition, the result in [8], in assay [9], in assay [11], in assay [13] and in [15] was inactive. In addition, the AC50 with CD40, CD40 (gene 958) [5] was 14.1 µM (active); in [6], 10.3 µM (active); in assay [10], 1.25 µM (active); in assay [12], 12.8 µM (active); in [14], 1.4 µM (active); with CD38, CD38 (gene 952) it was 17.4 µM (active). Moreover, the AC50 with CD69, CD69 (gene 969) is 4.3 µM (active); in assay [17], 12.8 µM (active).
